For experiment [1] the following is noted: Ebola virus entry assay, green fluorescence channel.
The conditions of experiment [2]: Ebola virus entry assay, blue channel fluorescence.
The conditions of experiment [3]: Ebola virus entry assay, ratio channel.
For experiment [4] the following is noted: Ebola virus entry assay, green channel fluorescence.
For experiment [5] the following is noted: Ebola virus entry assay, reporter ratio channel; Channel type: primary.
For experiment [6] the following is noted: Ebola virus entry assay, blue channel (ratio component).

A number with no mark means an inactive call. For part of these data: Measured potencies and affinities stand elsewhere. Calls of active or inactive are those of the source. No rule for the calls is given here. Bridge positions count the residues as written; N and C are the ends. Square brackets hold non-standard residues; d marks the D form. Peptide text beside a SMILES is read from it. hArg = N=C(N)NCCCC[C@H](N)C(=O)O; Mpa = O=C(O)CCS
For efficacy in this document: 0% is about no effect.

On to `Nc1c(NC/C=C\COc2cc(CN3CCCCC3)ccn2)c(=O)c1=O`, for which, in experiment [1], the efficacy is -32.1%. In addition, the compound was called inactive in experiment [2], in experiment [3], in experiment [4], in experiment [5] and in experiment [6].
In the case of `CC1CCc2cc(F)cc3c(=O)c(C(=O)O)cn1c23` (centres undefined), the efficacy in experiment [1] is -9.54%. Also, the call in experiment [2], in experiment [3], in experiment [4], in experiment [5] and in experiment [6] was inactive.
For the compound `O=C(O)c1cccnc1Nc1cccc(C(F)(F)F)c1`, the efficacy in experiment [1] was -25.4%. In addition, the result in experiment [2], in experiment [3], in experiment [4], in experiment [5] and in experiment [6] was inactive.
`CCCCN1CCCC[C@H]1C(=O)Nc1c(C)cccc1C`: the efficacy in experiment [1] was 30%. Besides, the call in experiment [2], in experiment [3], in experiment [4] and in experiment [6] was inactive. In experiment [5], the AC50 was 39.8 µM (active).
With `O=C(O)COC(=O)Cc1ccccc1Nc1c(Cl)cccc1Cl`, the efficacy in experiment [1] was 31.8%. The outcome in experiment [2], in experiment [3], in experiment [4], in experiment [5] and in experiment [6] was inactive.
For the compound `OC[C@H]1O[C@@H](n2cnc3c(=S)nc[nH]c32)[C@H](O)[C@@H]1O`, the efficacy in experiment [1] was 23.6%. Further, the result in experiment [2], in experiment [3], in experiment [4], in experiment [5] and in experiment [6] was inactive.
For the compound `Cc1c(N)c(=O)n(-c2ccccc2)n1C`, the efficacy in experiment [1] was -25.5%. In addition, the call in experiment [2], in experiment [3], in experiment [4], in experiment [5] and in experiment [6] was inactive.
With `C[C@]12CC[C@@H]3c4ccc(O)cc4CC[C@H]3[C@@H]1CC[C@@H]2OC(=O)CCC1CCCC1`, the efficacy in experiment [1] is 23.9%. The outcome in experiment [2], in experiment [3], in experiment [4], in experiment [5] and in experiment [6] was inactive.
For the compound `CC1=C2[C@H]3OC(=O)[C@@H](C)[C@@H]3CC[C@@]2(C)C=CC1=O`, the efficacy in experiment [1] is 18.3%. The call in experiment [2], in experiment [3], in experiment [4], in experiment [5] and in experiment [6] was inactive.
Regarding `Nc1ccc(S(=O)(=O)Nc2nccs2)cc1`, the efficacy in experiment [1] was -14%. Moreover, the result in experiment [2], in experiment [3], in experiment [4], in experiment [5] and in experiment [6] was inactive.
For the compound `CCOc1c(N2CCOCC2)cnn(C)c1=O`, the efficacy in experiment [1] is -16.1%. Besides, the compound was classed as inactive in experiment [2], in experiment [3], in experiment [4], in experiment [5] and in experiment [6].
`NC(=O)[C@@H]1CSSCCC(=O)N[C@@H](CCCCN=C(N)N)C(=O)NCC(=O)N[C@@H](CC(=O)O)C(=O)N[C@@H](Cc2c[nH]c3ccccc23)C(=O)N2CCC[C@H]2C(=O)N1` ([Mpa][hArg]GDWPC-NH2; disulfide 1-7): in experiment [1], the efficacy is 12.3%. Besides, the outcome in experiment [2], in experiment [3], in experiment [4], in experiment [5] and in experiment [6] was inactive.
For the compound `Cc1cc(NC(=O)C2=C(O)c3ccccc3S(=O)(=O)N2C)no1`, in experiment [1], the efficacy was -7.71%. Besides, the call in experiment [2], in experiment [3], in experiment [4], in experiment [5] and in experiment [6] was inactive.
As to `O=S1(=O)OC(c2ccc(O)cc2)(c2ccc(O)cc2)c2ccccc21`, in experiment [1], the efficacy is 19.3%. The compound was called inactive in experiment [2], in experiment [3], in experiment [4], in experiment [5] and in experiment [6].
For `NCc1cccnc1`, in experiment [1], the efficacy is -20.3%. Besides, the compound was called inactive in experiment [2], in experiment [3], in experiment [4], in experiment [5] and in experiment [6].
In the case of `O=c1[nH]c(=O)c2[nH]c(=O)[nH]c2[nH]1`, the efficacy in experiment [1] was 22%. In addition, the outcome in experiment [2], in experiment [3], in experiment [4], in experiment [5] and in experiment [6] was inactive.
Take `C[C@]12CC[C@H]3[C@@H](CC=C4C[C@@H](O)CC[C@@]43C)[C@@H]1CC[C@@H]2O`: the efficacy in experiment [1] was -35.9%. The call in experiment [2], in experiment [3], in experiment [4], in experiment [5] and in experiment [6] was inactive.
As to `CCn1ccnc1CC1COc2ccccc2O1` (centres undefined), the efficacy in experiment [1] was -17.5%. For the same compound, the compound was called inactive in experiment [2], in experiment [3], in experiment [4], in experiment [5] and in experiment [6].
`CCCNC(C)(C)COC(=O)c1ccccc1`: in experiment [1], the efficacy is -21%. Moreover, the call in experiment [2], in experiment [3], in experiment [4], in experiment [5] and in experiment [6] was inactive.
Take `CC[N+](CC)(CC(=O)Nc1c(C)cccc1C)Cc1ccccc1`: the efficacy in experiment [1] was -14.7%. Further, the compound was called inactive in experiment [2], in experiment [3], in experiment [4], in experiment [5] and in experiment [6].
With `CCOc1ccc(NC(C)=O)cc1`, the efficacy in experiment [1] was -22.6%. For the same compound, the result in experiment [2], in experiment [3], in experiment [4], in experiment [5] and in experiment [6] was inactive.
With `O=c1[nH]c2cc(C(F)(F)F)c(N3CCOCC3)cc2n(CP(=O)(O)O)c1=O`, in experiment [1], the efficacy was -34.7%. Moreover, the call in experiment [2], in experiment [3], in experiment [4], in experiment [5] and in experiment [6] was inactive.
For the compound `CC(C)NC(=O)c1ccc(C=O)cc1`, the efficacy in experiment [1] was 10.7%. Also, the result in experiment [2], in experiment [3], in experiment [4], in experiment [5] and in experiment [6] was inactive.
`CCCc1cc(C(N)=S)ccn1`: in experiment [1], the efficacy is -10.8%. Moreover, the compound was called inactive in experiment [2], in experiment [3], in experiment [4], in experiment [5] and in experiment [6].
Turning to `CC(C)C(=O)OCc1cccc(OC(=O)[C@@H]2N3C(=O)[C@@H](NC(=O)Cc4ccccc4)[C@H]3SC2(C)C)c1`, in experiment [1], the efficacy is -28.9%. Moreover, the result in experiment [2], in experiment [3], in experiment [4], in experiment [5] and in experiment [6] was inactive.
As for `CCCCCCCCCCCCOS(=O)(=O)O`, the efficacy in experiment [1] is -26.4%. Besides, the compound was called inactive in experiment [2], in experiment [3], in experiment [4], in experiment [5] and in experiment [6].
`Cc1ccc(O)c(-n2nc3ccccc3n2)c1`: the efficacy in experiment [1] was 21%. In addition, the result in experiment [2], in experiment [3], in experiment [4], in experiment [5] and in experiment [6] was inactive.
Consider `CCNc1nc(Cl)nc(NCC)n1`, for which the efficacy in experiment [1] is 16.6%. The call in experiment [2], in experiment [3], in experiment [4], in experiment [5] and in experiment [6] was inactive.
On to `Cc1ccc(Nc2c(F)cccc2Cl)c(CC(=O)O)c1`, for which the efficacy in experiment [1] is -7.19%. For the same compound, the result in experiment [2], in experiment [3], in experiment [4], in experiment [5] and in experiment [6] was inactive.

Values taken from PubChem BioAssay (NCATS).
